Our source for the growth values is PubChem BioAssay (NCI).

Structures are written as SMILES. About 83,000 compounds went through this panel and 20% of them were active in at least one assay; those are over-represented in the sample as a whole.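 48-hour exposure, single concentration, 96-well plates; percent growth endpoint where 0 means no net growth. Active: below 10.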 A number with no mark means an inactive call. Activity calls are given as the source filed them.

One experiment has as its system CCRF-CEM leukemia. Kind of experiment: NCI-60 one-dose screen, 48 h (100 = growth as untreated, 0 = no growth, -100 = all killed). The note with it: 10 µM unless noted.
Turning to `CC(=O)OC[C@]12CC[C@@H]([C@@H](C)c3nnc(-c4ccncc4)o3)[C@@H]1[C@H]1CC[C@@H]3[C@@]4(C)CC[C@H](OC(C)=O)C(C)(C)[C@@H]4CC[C@@]3(C)[C@]1(C)CC2`, the growth is 68.4%.
Take `CCN1C(=O)N(CC)C2C1NN=c1s/c(=C\c3cnc(C)n3C)c(=O)n12` (centres undefined): the growth was 9.03% (active).
With `C#Cc1cccc(Nc2nc(C)nc3cc(NC(=O)CCl)ccc23)c1`, the growth was -12.3% (active).
Regarding `CCN(CC)CCCOc1ccc2ncnc(Nc3ccc(Oc4cccc(C(F)(F)F)c4)c(Cl)c3)c2c1`, the growth is 1.81% (active).
On the same count and under the same terms, the value for `O=C1/C(=C\c2ccccn2)c2ccccc2N1c1c(Cl)cccc1Cl` was 8.81% (active).
Take `O=C(CN1CCN(c2cc3c(cc2F)c(=O)c(C(=O)O)cn3C2CC2)CC1)N/N=C/c1ccco1`: the growth is 107%.
In the case of `Clc1ccc(-c2cc(-c3ccccc3)nc(NCCNc3ccnc4cc(Cl)ccc34)n2)cc1`, the growth was -2.14% (active).
The same measure, in the same setting: the value for `COc1cc(OC)c(C(=O)C(CN(C)C)CN(C)C)cc1OC` was -58.1% (active).
For `Cc1nc2ccccc2c(/C=C/c2ccccc2)c1C(=O)/C=C/c1ccccc1`, the growth is 6.85% (active).
Consider `Cc1c(Cl)cccc1C(=O)Nc1nc2c(s1)CN(C(=O)c1ccc(C(F)(F)F)cc1)CC2`, for which the growth was 16.5%.
For the compound `CN1C(=O)/C(=C/c2ccc(C(=O)Nc3ncc(Cc4cccc(Cl)c4)s3)cc2)SC1=S`, the growth is 69.3%.
`O=C(NCc1cccc(CNC(=O)Nc2nc3ccccc3[nH]2)c1)Nc1nc2ccccc2[nH]1`: the growth is 30.3%.
Consider `COc1ccc(Cn2cc3c(c2-c2ccccc2)CCc2cnoc2-3)cc1`, for which the growth was 8.41% (active).
Regarding `Cc1ccc(CNc2c3ccccc3nc3ccccc23)cc1`, the growth is 20.9%.
The same measure, in the same setting: under `FC(F)(F)c1ccc(Cn2cc(CSc3nc4ccccc4s3)nn2)cc1` stands 91%; under `CC(=O)/C(=C/c1ccc([N+](=O)[O-])cc1)C(=O)c1ccccc1`, 33.7%.

Another experiment relates to MOLT-4 leukemia. The description is as above. The note with it: 10 µM unless noted.
On to `CC(=O)OC[C@]12CC[C@@H]([C@@H](C)c3nnc(-c4ccncc4)o3)[C@@H]1[C@H]1CC[C@@H]3[C@@]4(C)CC[C@H](OC(C)=O)C(C)(C)[C@@H]4CC[C@@]3(C)[C@]1(C)CC2`, for which the growth is 57.2%.
`CCN(CC)c1ccc(/C=N/NC(=O)Cc2ccc(Nc3ccnc(C(F)(F)F)c3)cc2)c(O)c1`: the growth was 10.4%.
On the same count and under the same terms, under `Cc1cc2c(cc1C)N(C(=O)CCl)CC(=O)N2` stands 17.1%; under `C#CC#CC#CC#CC#CC#CC#CC#CC[C@@H]1OC[C@@H](COC(=O)O[C@@H](C(=O)O[C@H]2C[C@@]3(O)[C@@H](OC(=O)c4ccccc4)[C@@H]4[C@]5(OC(C)=O)CO[C@@H]5C[C@H](O)[C@@]4(C)C(=O)[C@H](OC(C)=O)C(=C2C)C3(C)C)[C@@H](NC(=O)c2ccccc2)c2ccccc2)O1`, 9.3% (active).
The same measure, in the same setting: the value for `CCN1C(=O)N(CC)C2C1NN=c1s/c(=C\c3cnc(C)n3C)c(=O)n12` (centres undefined) was 35%.
Still for that read-out and setting: the value for `C/C=C(\C)C(=O)N[C@H]1C(O)C[C@]2(C)C3CC[C@@]4(C)C(CC[C@@H]4C(C)N(C)C)C3CCC2C1O` (some centres undefined) was 17%.
With `C#Cc1cccc(Nc2nc(C)nc3cc(NC(=O)CCl)ccc23)c1`, the growth is -20.7% (active).
On to `CSc1nn2c(-c3ccc4ccccc4c3)ccnc2c1C#N`, for which the growth was 28.5%.
Turning to `CCN(CC)CCCOc1ccc2ncnc(Nc3ccc(Oc4cccc(C(F)(F)F)c4)c(Cl)c3)c2c1`, the growth was 0.414% (active).
On to `O=C1/C(=C\c2ccccn2)c2ccccc2N1c1c(Cl)cccc1Cl`, for which the growth is 3.48% (active).
Still for that read-out and setting: the value for `CCOC(=O)c1c(C)c2c(n1Cc1ccccc1)CSCC2=O` was 12.9% [100 µM]; that for `O=C(CN1CCN(c2cc3c(cc2F)c(=O)c(C(=O)O)cn3C2CC2)CC1)N/N=C/c1ccco1` was 93.9%.
Still for that read-out and setting: the value for `Clc1ccc(-c2cc(-c3ccccc3)nc(NCCNc3ccnc4cc(Cl)ccc34)n2)cc1` was -1.52% (active).
With `N#C/C(=C\C=C\c1ccc(-c2cc(Cl)ccc2Cl)o1)c1nc2ccccc2s1`, the growth is 99.1%.
`COc1cc(OC)c(C(=O)C(CN(C)C)CN(C)C)cc1OC`: the growth is -39.8% (active).
Turning to `CCn1cc(CNc2ccc(C(=O)Nc3cc4cc(OC)c(OC)cc4c(C)n3)cc2)cn1`, the growth is 35.2%.
Take `N#Cc1c(-c2ccccc2)nc(SCc2nnc(-c3ccc(Cl)cc3)o2)[nH]c1=O`: the growth is 79.9%.
Same read-out and setting: the value for `O=P(O)(O)OCC1OC(n2cnc3c(NCc4ccco4)ncnc32)C(O)C1O` (centres undefined) was 16%.
